A short description of assay [1]: ATG_CRE_CIS: Attagene CIS-FACTORIAL HepG2 Assay for human cAMP Responsive Element (CRE) binding protein 3 (AID 2282926). The note with it: HepG2 CRE cis-reporter, Attagene multiplexed mRNA; actives raise or lower the signal. The method, boiled down:
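HepG2 cells transiently transfected with cis-element-driven multiple reporter transcription units; CRE reporter mRNA measured 24 h after dosing by RT-PCR, 6-FAM labelling, HpaI digestion and capillary electrophoresis. Bidirectional fit versus DMSO baseline.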

Assay [2] deals with CCAAT/enhancer-binding protein beta (Homo sapiens) (UniProt P17676). Put plainly: ATG_C_EBP_CIS: Attagene CIS-FACTORIAL HepG2 Assay for human CCAAT/Enhancer Binding Protein (C/EBP) beta (AID 2282927). The settings on record: HepG2 Attagene cis-factorial transcription factor reporter; actives raise or lower the signal. The procedure, abridged: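 Changes in reporter mRNA, rather than exogenous chimeric receptor activity, reflect native C/EBP signalling in transfected HepG2 cells dosed for 24 h; transcripts are detected by RT-PCR and capillary electrophoresis.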
Sequence of CCAAT/enhancer-binding protein beta (Homo sapiens) (P17676 whole entry, looked up): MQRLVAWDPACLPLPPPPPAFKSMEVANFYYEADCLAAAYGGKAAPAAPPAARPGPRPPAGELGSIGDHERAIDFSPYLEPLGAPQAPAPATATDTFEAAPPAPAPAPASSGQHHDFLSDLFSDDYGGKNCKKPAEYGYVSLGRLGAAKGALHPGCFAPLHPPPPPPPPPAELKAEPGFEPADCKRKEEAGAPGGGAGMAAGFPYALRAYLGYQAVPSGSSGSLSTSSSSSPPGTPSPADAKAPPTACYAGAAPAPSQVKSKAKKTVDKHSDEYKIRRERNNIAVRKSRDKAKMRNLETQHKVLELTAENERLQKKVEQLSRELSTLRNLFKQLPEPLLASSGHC

Assay [3] in a line: ATG_CMV_CIS: Attagene CIS-FACTORIAL HepG2 Assay for human CMV (Internal Marker) (AID 2282928).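 Further: endpoint acts as a background internal control marker rather than a target.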 The note with it: HepG2 CMV promoter reporter, transcription factor profiling; actives raise or lower the signal. The procedure, abridged:
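After transient transfection of HepG2 with reporter transcription units driven by cis-regulatory promoters, cells receive test chemical for 24 h. Labeled reporter amplicons, digested with HpaI, are sized and quantified by capillary electrophoresis against DMSO.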

The nature of assay [4]: ATG_DR4_LXR_CIS: Attagene CIS-FACTORIAL HepG2 Assay for human Liver X Receptor (LXR), DR4 submotif (AID 2282929). The note with it: HepG2 Attagene DR4 cis-reporter, mRNA transcription; actives raise or lower the signal. The procedure, abridged:
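Endogenous factor activity at a DR4 cis-element is read as reporter mRNA in transiently transfected HepG2 cells. Exposure lasts 24 h; transcripts are amplified, fluorescently labelled and sized by capillary electrophoresis, with DMSO as baseline.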

Assay [5] deals with Aryl hydrocarbon receptor (Homo sapiens) (UniProt P35869). Put plainly: ATG_Ahr_CIS: Attagene CIS-FACTORIAL HepG2 Assay for human Aryl Hydrocarbon Receptor (Ahr) (AID 2282930). The note with it: HepG2 AhR cis-factorial reporter transcription; actives raise or lower the signal. The method, boiled down:
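HepG2, transient MRTU (cis) transfection, 24 h exposure. RNA → cDNA → PCR → 6-FAM primer extension → HpaI 2 h 37 C → CE. Fit: bidirectional, DMSO baseline.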

Assay [6] can be described thus: ATG_AP_1_CIS: Attagene CIS-FACTORIAL HepG2 Assay for human Activator Protein 1 (AP-1) (AID 2282931). The settings on record: HepG2 Attagene cis-factorial AP-1 reporter mRNA; actives raise or lower the signal. The method, boiled down: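 Fluorescence of labelled PCR fragments separated by capillary electrophoresis gives reporter mRNA levels. HepG2 with transfected cis-regulated reporter units, 24 h exposure; DMSO serves as baseline for bidirectional curve fits.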

A short description of assay [7]: ATG_AP_2_CIS: Attagene CIS-FACTORIAL HepG2 Assay for human Activator Protein 2 (AP-2) (AID 2282932). The note with it: HepG2 AP-2 cis-reporter, Attagene transcription factor profiling; actives raise or lower the signal. The method, boiled down:
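HepG2, transient MRTU transfection, cis-regulated reporters; 24 h compound exposure; RNA isolated, RT-PCR, 6-FAM labelling, HpaI digest, CE fluorescence. DMSO = negative control/baseline, bidirectional fit.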

Assay [8] can be described thus: ATG_BRE_CIS: Attagene CIS-FACTORIAL HepG2 Assay for human Bone Morphogenetic Protein (BMP) Response Element (BRE) (AID 2282933). The settings on record: HepG2 BMP response element reporter, Attagene transcription factor profiling; actives raise or lower the signal. The procedure, abridged:
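After a 24 h chemical treatment, transiently transfected HepG2 cells were lysed for RNA; reporter transcripts were quantified by fluorescent RT-PCR and capillary electrophoresis, normalised to DMSO.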

For assay [9], the target named is Retinoic acid receptor alpha (Homo sapiens) (UniProt P10276). The assay is described as follows: ATG_DR5_RAR_CIS: Attagene CIS-FACTORIAL HepG2 Assay for human Retinoic Acid Receptor Alpha (RARE), DR5 submotif (AID 2282934).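 On AC50: reporter responds to endogenous RAR alpha beta and gamma in HepG2 not RARA alone.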 The settings on record: HepG2 Attagene cis-factorial RARE DR5 reporter, mRNA; actives raise or lower the signal. The method, boiled down:
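HepG2, transient cis-reporter transfection, 24 h exposure. mRNA readout: RT-PCR, FAM label, HpaI cut, capillary electrophoresis. DMSO baseline, gain/loss fitting.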

The source made the active and inactive calls. How the source made its calls: active means hit-call score of the fitted dose curve at least 0.9, where 1 is the maximum; inactive means score below 0.9.

These results are taken from PubChem BioAssay (EPA / NIEHS).

Sequence of Retinoic acid receptor alpha (Homo sapiens) (P10276 whole entry, looked up): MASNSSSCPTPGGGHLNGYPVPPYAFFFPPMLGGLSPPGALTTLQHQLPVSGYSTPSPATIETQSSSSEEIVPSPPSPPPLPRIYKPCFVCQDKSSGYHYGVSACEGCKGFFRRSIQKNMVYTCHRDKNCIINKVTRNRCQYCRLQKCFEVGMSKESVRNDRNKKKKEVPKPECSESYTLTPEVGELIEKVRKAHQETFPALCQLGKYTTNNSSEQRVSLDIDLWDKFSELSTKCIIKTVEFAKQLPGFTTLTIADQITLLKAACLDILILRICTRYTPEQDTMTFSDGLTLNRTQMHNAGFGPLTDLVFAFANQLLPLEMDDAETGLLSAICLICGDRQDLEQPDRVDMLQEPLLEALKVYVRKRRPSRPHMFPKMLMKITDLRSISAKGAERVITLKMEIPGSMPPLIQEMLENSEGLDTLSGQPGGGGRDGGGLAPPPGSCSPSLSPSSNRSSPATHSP
Sequence of Aryl hydrocarbon receptor (Homo sapiens) (P35869 whole entry, looked up): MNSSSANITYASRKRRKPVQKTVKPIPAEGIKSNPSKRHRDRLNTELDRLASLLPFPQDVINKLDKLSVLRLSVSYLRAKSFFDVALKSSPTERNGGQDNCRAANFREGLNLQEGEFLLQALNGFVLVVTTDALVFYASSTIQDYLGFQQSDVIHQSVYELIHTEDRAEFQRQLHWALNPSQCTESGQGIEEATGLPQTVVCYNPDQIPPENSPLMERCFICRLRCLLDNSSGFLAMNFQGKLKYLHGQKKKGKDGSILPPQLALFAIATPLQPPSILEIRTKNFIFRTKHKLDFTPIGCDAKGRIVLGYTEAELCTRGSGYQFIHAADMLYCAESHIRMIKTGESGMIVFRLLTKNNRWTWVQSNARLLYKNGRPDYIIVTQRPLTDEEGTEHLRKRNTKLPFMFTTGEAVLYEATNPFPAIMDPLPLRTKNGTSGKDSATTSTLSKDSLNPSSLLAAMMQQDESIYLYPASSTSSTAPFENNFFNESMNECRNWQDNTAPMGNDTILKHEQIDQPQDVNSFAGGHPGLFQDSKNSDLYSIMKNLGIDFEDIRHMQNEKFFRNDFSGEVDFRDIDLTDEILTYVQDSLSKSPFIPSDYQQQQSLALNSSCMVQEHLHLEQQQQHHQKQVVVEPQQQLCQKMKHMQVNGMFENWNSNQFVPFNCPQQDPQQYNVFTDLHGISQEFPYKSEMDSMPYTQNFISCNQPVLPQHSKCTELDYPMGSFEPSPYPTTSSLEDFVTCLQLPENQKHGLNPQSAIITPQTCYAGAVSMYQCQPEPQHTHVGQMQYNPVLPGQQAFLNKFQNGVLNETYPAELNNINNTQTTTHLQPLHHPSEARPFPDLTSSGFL

For the compound `COc1ccc(N)c(C)c1`, the result in assay [1], in assay [2], in assay [3], in [4], in [5] and in [7] was inactive. For the same compound, the AC50 was 70 µM (active) in assay [6] and 151 µM (active) in [8].
`C=C/C(C)=C/C/C=C(\C)CCC=C(C)C`: the compound was called inactive in assay [1], in assay [2], in [3], in [4], in [5] and in assay [7]. Besides, the compound was called inactive in assay [8]. Further, the AC50 in [6] is 125 µM (active).
For `NNC(=O)OCc1ccccc1`, the call in [1], in assay [2], in assay [3], in assay [4], in assay [5] and in assay [6] was inactive. In addition, the compound was called inactive in assay [7], in assay [8] and in assay [9].
In the case of `CC1=CC(C)C(C=O)C(C)C1` (stereo unspecified) (tested in a mixture with another compound), the call in [1], in assay [2], in assay [3], in assay [4], in assay [5] and in [6] was inactive. Besides, the compound was classed as inactive in assay [7] and in [8].
Regarding `[Cu+]`, the compound was called inactive in [1], in assay [2], in [3], in assay [4], in assay [6] and in [7]. Besides, the compound was called inactive in assay [8] and in assay [9]. Moreover, the half-maximal activity concentration (AC50) in assay [5] was 15 µM (active).
For `CCCCOCCOCCOCCO`, the outcome in [1], in assay [2], in assay [3], in assay [4], in assay [5] and in assay [6] was inactive. In addition, the call in assay [7], in assay [8] and in assay [9] was inactive.
Turning to `CC(C)CCOC(=O)CC(C)C`, the call in assay [1], in [2], in [3], in [4], in assay [5] and in [6] was inactive. Also, the compound was classed as inactive in assay [7] and in [8].
As for `Cc1cc(O)c2c(c1)C(=O)c1cc(O)cc(O)c1C2=O`, the AC50 in assay [1] was 8.7 µM (active); in [2] it was 12.5 µM (active); in assay [4] it was 44.8 µM (active); in [5], 25.3 µM (active); in assay [8], 9.2 µM (active); in [9] it was 17.6 µM (active). The compound was classed as inactive in assay [3], in assay [6] and in assay [7].
On to `CCNC(=S)NCC`, for which the compound was called inactive in assay [1], in assay [2], in assay [3], in assay [4], in assay [5] and in [6]. Further, the call in assay [7] and in assay [8] was inactive.
For `O=S(=O)(O)CCCN1CCOCC1`, the call in assay [1], in [2], in [3], in assay [4], in [5] and in [6] was inactive. The call in assay [7], in assay [8] and in assay [9] was inactive.
For the compound `CCCCCCOc1ccc(O)cc1`, the outcome in assay [1], in assay [2], in [5], in assay [6], in [7] and in assay [8] was inactive. For the same compound, the result in assay [9] was inactive. Also, the results for the AC50 in assay [3] and in assay [4] were 33.4 µM (active) and 44.1 µM (active), respectively.
For the compound `CCCCN(CCCC)CCCCCCN(CCCC)CCCC`, the compound was classed as inactive in [1], in assay [2], in assay [3], in [4], in [5] and in [6]. The compound was classed as inactive in assay [7], in assay [8] and in assay [9].
Regarding `O=Cc1ccccc1O`, the compound was classed as inactive in assay [1], in assay [2], in assay [3], in [4], in [6] and in assay [7]. In addition, the compound was classed as inactive in assay [8] and in assay [9]. In addition, the AC50 in assay [5] was 48.5 µM (active).
For `CCC(=O)OC/C=C(\C)CCC=C(C)C`, the outcome in [1], in [2], in assay [3], in [4], in assay [5] and in assay [6] was inactive. Also, the outcome in assay [7] and in assay [8] was inactive.
For `Nc1cc([N+](=O)[O-])ccc1C(=O)O`, the result in [1], in assay [2], in assay [3], in assay [4], in assay [6] and in [7] was inactive. Also, the outcome in assay [8] and in assay [9] was inactive. Also, the half-maximal activity concentration (AC50) in assay [5] is 20.3 µM (active).
For the compound `CCCCCCCOC(C)=O`, the call in assay [1], in assay [2], in [3], in assay [4], in assay [5] and in assay [6] was inactive. Further, the compound was classed as inactive in assay [7], in assay [8] and in assay [9].
Consider `O=c1cc(-c2ccc(O)cc2)oc2cc(O)cc(O)c12`, for which the AC50 in [1] was 26 µM (active); in assay [2], 16.8 µM (active); in assay [3], 6.31 µM (active); in [4] it was 7.83 µM (active); in assay [6] it was 64.3 µM (active). Moreover, the result in assay [5], in assay [7], in assay [8] and in assay [9] was inactive.
As for `CC1(C)[C@H](C=C(Cl)Cl)[C@H]1C(=O)OCc1cccc(Oc2ccccc2)c1`, the call in assay [1], in assay [2], in assay [3], in [4], in [5] and in assay [6] was inactive. The call in [7] and in [8] was inactive.
Turning to `COc1ccccc1NC(=O)CC(C)=O`, the compound was classed as inactive in [1], in assay [2], in assay [3], in assay [4], in assay [6] and in [7]. Besides, the call in assay [8] and in assay [9] was inactive. Moreover, the AC50 in [5] is 34.8 µM (active).
Consider `O=c1cc[nH]cc1`, for which the result in assay [1], in assay [2], in assay [3], in assay [4], in assay [5] and in assay [7] was inactive. In addition, the outcome in [8] was inactive.
As to `CC(=O)Oc1c(C)c(C)c2c(c1C)CC[C@@](C)(CCC[C@H](C)CCC[C@H](C)CCCC(C)C)O2`, the compound was classed as inactive in [1], in assay [2], in assay [3], in assay [4], in [5] and in [7]. For the same compound, the compound was called inactive in [8] and in assay [9].
For `O=C(O)C1=NN(c2ccc(S(=O)(=O)O)cc2)C(=O)C1`, the compound was called inactive in assay [1], in [2], in assay [3], in assay [4], in assay [5] and in assay [6]. The outcome in [7], in [8] and in [9] was inactive.
Take `CC(O)COCC(C)O` (stereo unspecified): the call in assay [1], in assay [2], in [3], in [4], in assay [5] and in assay [6] was inactive. The outcome in [8] was inactive.
Turning to `C=CC(=O)OCCCCCC`, the compound was called inactive in [1], in assay [2], in assay [3], in assay [4], in [5] and in assay [7]. Moreover, the call in [8] was inactive.
With `CC(C)Cc1ccccc1`, the call in assay [1], in assay [2], in assay [3], in assay [4], in assay [5] and in assay [6] was inactive. The outcome in assay [8] and in assay [9] was inactive.
Regarding `CCCCCCCCCCCCCCCCCC(=O)OCCCCCCCCCCCCCC(C)C`, the call in [1], in assay [2], in [3], in assay [4], in [5] and in assay [7] was inactive. The compound was called inactive in [8].
As to `C=CC(C)(CCC=C(C)C)OC(=O)CC` (stereo unspecified), the outcome in assay [1], in assay [2], in assay [3], in [4], in assay [5] and in [7] was inactive. Further, the outcome in assay [8] was inactive.
Consider `CC(C)N(c1ccccc1)C(C)C`, for which the call in assay [1], in assay [2], in assay [3], in assay [4], in assay [5] and in [7] was inactive. Further, in [8], the call was inactive.

The AC50 is the concentration at which the activity in the assay is half-maximal.
